Test results from PubChem BioAssay (Tox21).
Unmarked numbers belong to inactive results. Records with an inconclusive call do not appear. Where a call stands in place of a potency, no number is given. Activity calls are given as the source filed them. Unless noted, the call rests on the fitted dose curve; in most records, active means well fitted curve in the direction sought with a large enough effect in the repeat runs; inconclusive means weak or mixed curves; inactive means no such curve, though single readings can be large; an effect the other way counts as inactive or inconclusive.

What was measured:
[1] = molecular target: Estrogen receptor beta (Homo sapiens) (UniProt Q92731); assay: qHTS assay to identify small molecule agonists of the estrogen receptor beta (ER-beta) signaling pathway (AID 1259377; active means well fitted activation curve with a large enough effect in the signal ratio in the repeat runs, not every such curve was filed as active; the % refers to the signal ratio; further: potency means the concentration at half of the fitted maximal effect)
Sequence of Estrogen receptor beta (Homo sapiens) (Q92731 whole entry, looked up): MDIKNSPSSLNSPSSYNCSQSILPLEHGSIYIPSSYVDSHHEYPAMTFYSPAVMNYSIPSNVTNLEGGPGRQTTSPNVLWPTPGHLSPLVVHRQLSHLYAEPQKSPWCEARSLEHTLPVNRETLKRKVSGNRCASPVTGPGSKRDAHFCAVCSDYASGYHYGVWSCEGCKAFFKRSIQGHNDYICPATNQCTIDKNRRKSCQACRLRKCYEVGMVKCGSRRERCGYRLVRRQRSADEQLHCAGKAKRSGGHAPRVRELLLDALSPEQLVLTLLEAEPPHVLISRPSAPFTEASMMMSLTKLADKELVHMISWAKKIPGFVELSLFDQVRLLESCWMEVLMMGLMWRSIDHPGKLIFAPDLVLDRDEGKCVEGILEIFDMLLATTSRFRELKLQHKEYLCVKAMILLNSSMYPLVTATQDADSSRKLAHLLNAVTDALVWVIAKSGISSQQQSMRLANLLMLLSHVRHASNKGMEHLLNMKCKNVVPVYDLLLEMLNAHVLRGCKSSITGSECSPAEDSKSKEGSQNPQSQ
Outline: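 Reporter cells (HEK293T, ER-beta-UAS-bla) receive compounds or DMSO after a 6 hr pre-incubation. They then incubate 16 hr at 37C/5% CO2, and fluorescence from LiveBLAzer B/G substrate is measured after 2 hours at room temperature.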

[2] = molecular target: Estrogen receptor beta (Homo sapiens) (UniProt Q92731); assay: qHTS assay to identify small molecule antagonists of the estrogen receptor beta (ER-beta) signaling pathway (AID 1259378; active means well fitted inhibition curve with a large enough effect in the signal ratio in the repeat runs, not every such curve was filed as active; the % refers to the signal ratio)
Outline: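 ER-beta-UAS-bla HEK293T cells in 2% charcoal-stripped FBS medium treated with compound plus 1nM final 17-beta-estradiol for 16 hr at 37C. Beta-lactamase reporter read by FRET substrate fluorescence after 2 hours at room temperature.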

[3] = qHTS assay to identify small molecule agonists of the androgen receptor (AR) signaling pathway in the presence of an antagonist - cell viability counter screen (AID 1259379);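 further: MDA-kb2 human breast cancer cells carrying an MMTV luciferase reporter; series mostly up to about 92 µM; nearly all actives have a fitted effect of over 25% in size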
Outline: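 Cytotoxicity counter-screen run in the same wells as the nilutamide-challenged (3.0 µM final) AR agonist assay in MDA-kb2 cells. Compounds tested at 15 concentrations for 16 h, 37 °C without CO2; CellTiter-Fluor fluorescence read.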

[4] = qHTS assay to identify small molecule antagonists of the estrogen receptor beta (ER-beta) signaling pathway - cell viability counter screen (AID 1259382); further: series mostly up to about 92 µM; nearly all actives have a fitted effect of over 55% in size
Outline: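 Cytotoxicity was measured in the same wells by CellTiter-Glo luminescence after 30 min at room temperature. Cells were ER-beta-bla HEK293T in charcoal-stripped serum, given compound together with 1 nM E2 and incubated 16 h at 37C.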

[5] = molecular target: Estrogen receptor (Homo sapiens) (UniProt P03372); assay: qHTS assay to identify small molecule agonists of the estrogen receptor alpha (ER-alpha) signaling pathway in the presence of an antagonist (AID 1259383; calls by dose curve; further: top concentration of the series differs between compounds; nearly all actives have a fitted effect of over 15% in size)
Sequence of Estrogen receptor (Homo sapiens) (P03372 whole entry, looked up): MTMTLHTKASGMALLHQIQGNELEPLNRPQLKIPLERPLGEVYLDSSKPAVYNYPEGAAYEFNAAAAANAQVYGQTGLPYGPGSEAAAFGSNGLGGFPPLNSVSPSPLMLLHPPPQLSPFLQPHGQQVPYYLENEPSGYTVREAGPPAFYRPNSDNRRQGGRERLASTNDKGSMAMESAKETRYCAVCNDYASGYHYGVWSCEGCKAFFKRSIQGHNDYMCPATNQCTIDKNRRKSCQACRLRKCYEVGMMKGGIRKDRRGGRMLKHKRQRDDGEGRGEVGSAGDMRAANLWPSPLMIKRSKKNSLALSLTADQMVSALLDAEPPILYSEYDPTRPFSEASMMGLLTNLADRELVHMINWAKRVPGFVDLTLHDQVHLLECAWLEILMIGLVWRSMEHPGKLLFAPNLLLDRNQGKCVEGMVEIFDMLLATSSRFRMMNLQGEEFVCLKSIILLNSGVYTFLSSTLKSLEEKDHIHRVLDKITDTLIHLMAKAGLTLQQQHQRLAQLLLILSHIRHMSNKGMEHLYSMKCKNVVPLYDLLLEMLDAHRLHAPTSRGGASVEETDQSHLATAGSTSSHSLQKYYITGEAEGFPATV
Outline: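 Agonist-mode confirmation run in the presence of 10.0nM (final) ICI-182,780 antagonist. The reporter was ERE-driven luciferase in VM7Luc4E2 cells, grown in charcoal-stripped serum. Cells were exposed to 15-concentration compound series for 22hr, then ONE-Glo luminescence was read.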

[6] = qHTS assay to identify small molecule agonists or antagonists of the thyroid stimulating hormone receptor (TSHR) signaling pathway - wild type cell line counter screen (AID 1259384; calls by dose curve)
Outline: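 Wild-type Hek293 cells, 800/well, 18 h at 37C, then compound with Ro20-1724 for 30 min RT. cAMP by HTRF (cAMP-d2/anti-cAMP cryptate), 1 h RT, fluorescence read. 15 concentrations, triplicates.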

[7] = molecular target: Thyrotropin receptor (Homo sapiens) (UniProt P16473); assay: qHTS assay to identify small molecule antagonists of the thyroid stimulating hormone receptor (TSHR) signaling pathway (AID 1259385; calls by dose curve; further: nearly all actives have a fitted effect of over 20% in size)
Sequence of Thyrotropin receptor (Homo sapiens) (P16473 whole entry, looked up): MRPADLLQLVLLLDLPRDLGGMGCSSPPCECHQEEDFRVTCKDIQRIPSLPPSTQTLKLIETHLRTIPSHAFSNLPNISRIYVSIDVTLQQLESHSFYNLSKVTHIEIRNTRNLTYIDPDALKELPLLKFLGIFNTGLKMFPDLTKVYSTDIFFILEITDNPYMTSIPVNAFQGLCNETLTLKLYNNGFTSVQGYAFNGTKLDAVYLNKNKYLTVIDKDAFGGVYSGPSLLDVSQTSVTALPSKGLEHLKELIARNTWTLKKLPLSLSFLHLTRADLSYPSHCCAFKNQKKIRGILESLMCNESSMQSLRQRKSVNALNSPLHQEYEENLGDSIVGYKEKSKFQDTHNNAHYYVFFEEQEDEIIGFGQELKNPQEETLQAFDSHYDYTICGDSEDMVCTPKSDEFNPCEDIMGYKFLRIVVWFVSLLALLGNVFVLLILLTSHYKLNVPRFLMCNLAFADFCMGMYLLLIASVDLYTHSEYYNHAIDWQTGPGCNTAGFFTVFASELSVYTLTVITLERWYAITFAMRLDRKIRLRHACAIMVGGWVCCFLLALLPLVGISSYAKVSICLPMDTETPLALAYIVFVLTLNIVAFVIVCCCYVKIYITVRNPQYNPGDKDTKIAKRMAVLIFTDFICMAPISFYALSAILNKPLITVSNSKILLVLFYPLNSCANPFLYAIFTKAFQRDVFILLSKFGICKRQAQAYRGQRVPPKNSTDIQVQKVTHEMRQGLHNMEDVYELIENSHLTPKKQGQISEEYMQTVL
Outline: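 TSHR-HEK293 cells (800/well) plated 18 h, then compounds with Ro20-1724 and TSH at 1.5 ng/mL final, 30 min at room temperature. cAMP quantified by HTRF (cAMP-d2/anti-cAMP-cryptate, 1 h); 15 concentrations in triplicate.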

[8] = qHTS assay to identify small molecule agonists of the estrogen receptor alpha (ER-alpha) signaling pathway in the presence of an antagonist - cell viability counter screen (AID 1259386); further: series mostly up to about 92 µM; nearly all actives have a fitted effect of over 30% in size
Outline: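 Compounds tested at 15 concentrations for 22 h at 37C alongside 10.0nM (final) ICI-182,780 antagonist, in VM7Luc4E2 cells grown in phenol red-free, charcoal-stripped medium. Viability read by CellTiter-Fluor fluorescence after 1 h reagent incubation.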

[9] = molecular target: Progesterone receptor (Homo sapiens) (UniProt P06401); assay: qHTS assay to identify small molecule agonists of the progesterone receptor (PR) signaling pathway (AID 1346784; calls by dose curve; further: nearly all actives have a fitted effect of over 30% in size)
Sequence of Progesterone receptor (Homo sapiens) (P06401 whole entry, looked up): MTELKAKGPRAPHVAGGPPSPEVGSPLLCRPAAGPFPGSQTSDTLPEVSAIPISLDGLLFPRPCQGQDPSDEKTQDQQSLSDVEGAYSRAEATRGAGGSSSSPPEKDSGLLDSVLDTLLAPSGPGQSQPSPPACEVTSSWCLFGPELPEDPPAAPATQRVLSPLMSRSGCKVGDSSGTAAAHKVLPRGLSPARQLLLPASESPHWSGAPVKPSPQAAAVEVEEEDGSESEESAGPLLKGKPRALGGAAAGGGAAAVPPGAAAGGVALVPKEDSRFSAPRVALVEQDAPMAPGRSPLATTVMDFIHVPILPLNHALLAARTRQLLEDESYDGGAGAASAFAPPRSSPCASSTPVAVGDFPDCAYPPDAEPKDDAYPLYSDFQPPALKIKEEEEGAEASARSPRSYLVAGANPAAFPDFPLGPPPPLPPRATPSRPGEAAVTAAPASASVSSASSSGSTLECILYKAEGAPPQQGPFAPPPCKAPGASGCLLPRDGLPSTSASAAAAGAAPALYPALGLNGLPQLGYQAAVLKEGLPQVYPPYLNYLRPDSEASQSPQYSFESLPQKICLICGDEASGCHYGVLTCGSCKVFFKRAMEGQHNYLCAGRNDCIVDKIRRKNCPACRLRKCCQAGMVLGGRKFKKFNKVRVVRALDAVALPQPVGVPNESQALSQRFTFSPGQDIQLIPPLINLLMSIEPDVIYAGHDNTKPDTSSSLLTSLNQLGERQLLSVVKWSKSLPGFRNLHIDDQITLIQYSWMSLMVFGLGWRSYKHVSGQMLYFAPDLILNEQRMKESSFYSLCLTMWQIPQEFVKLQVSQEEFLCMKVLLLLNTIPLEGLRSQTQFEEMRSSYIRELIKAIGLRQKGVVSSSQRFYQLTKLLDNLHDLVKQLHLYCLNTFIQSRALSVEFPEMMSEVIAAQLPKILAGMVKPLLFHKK
Outline: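 Reporter assay, GripTite PR-UAS-bla HEK 293T cells: 16 hr exposure to DMSO-dissolved compounds at 37C, 5% CO2, in steroid-depleted (2% charcoal-stripped FBS) medium; beta-lactamase measured by FRET fluorescence.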

[10] = molecular target: Progesterone receptor (Homo sapiens) (UniProt P06401); assay: qHTS assay to identify small molecule antagonists of the progesterone receptor (PR) signaling pathway (AID 1346795; active means well fitted inhibition curve with a large enough effect in the signal ratio in the repeat runs, not every such curve was filed as active; the % refers to the signal ratio)
Outline: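 Stimulus R5020 at 1 nM final; cells HEK293T PR-UAS-bla; medium with 2% charcoal-stripped FBS; compound exposure 16 hr at 37C, 5% CO2; detection by FRET beta-lactamase substrate, 2 hr, room temperature.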

[11] = qHTS assay to identify small molecule antagonists of the progesterone receptor (PR) signaling pathway - cell viability counter screen (AID 1346798); further: nearly all actives have a fitted effect of over 50% in size; further: potency means the concentration at half of the fitted maximal effect
Outline: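 In the same plates used for the beta-lactamase readout, cell viability of compound- and R5020-treated PR-UAS-bla HEK293T cells (16 hr, 37C) was assessed by CellTiter-Glo luminescence.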

[12] = qHTS assay to identify small molecule agonists of the progesterone receptor (PR) signaling pathway - cell viability counter screen (AID 1346799; calls by dose curve; further: nearly all actives have a fitted effect of over 45% in size)
Outline: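 Multiplexed viability read: CellTiter-Glo luminescence, 30 min RT, following LiveBLAzer FRET measurement on PR-UAS-bla HEK293T cells exposed to compounds 16 hr.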

[13] = qHTS assay to identify small molecule agonists of the TGF-beta/Smad signaling pathway - cell viability counter screen (AID 1346829); further: top concentration of the series differs between compounds; nearly all actives have a fitted effect of over 45% in size
Outline: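 In parallel with the Smad reporter read, viability of HEK 293T cells stably carrying SBE-bla is quantified by ATP luminescence following 5 hr compound treatment.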

[14] = qHTS assay to identify small molecule agonists of the TGF-beta/Smad signaling pathway (AID 1346859; active means well fitted activation curve with a large enough effect in the signal ratio in the repeat runs, not every such curve was filed as active; the % refers to the signal ratio; further: series mostly up to about 77 µM)
Outline: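 Screening used HEK 293T SBE-bla cells at 4,000/well. Test agents: 5 hr, 37 C. Detection: FRET substrate, 2 hr RT, then excitation 405 nm with emissions at 460 and 530 nm.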

[15] = molecular target: Thyrotropin-releasing hormone receptor (Homo sapiens) (UniProt P34981); assay: qHTS assay to identify small molecule antagonists of the thyrotropin-releasing hormone receptor (TRHR) signaling pathway (AID 1346877; active means well fitted inhibition curve with a large enough effect in the repeat runs, not every such curve was filed as active; further: series mostly up to about 51 µM)
Sequence of Thyrotropin-releasing hormone receptor (Homo sapiens) (P34981 whole entry, looked up): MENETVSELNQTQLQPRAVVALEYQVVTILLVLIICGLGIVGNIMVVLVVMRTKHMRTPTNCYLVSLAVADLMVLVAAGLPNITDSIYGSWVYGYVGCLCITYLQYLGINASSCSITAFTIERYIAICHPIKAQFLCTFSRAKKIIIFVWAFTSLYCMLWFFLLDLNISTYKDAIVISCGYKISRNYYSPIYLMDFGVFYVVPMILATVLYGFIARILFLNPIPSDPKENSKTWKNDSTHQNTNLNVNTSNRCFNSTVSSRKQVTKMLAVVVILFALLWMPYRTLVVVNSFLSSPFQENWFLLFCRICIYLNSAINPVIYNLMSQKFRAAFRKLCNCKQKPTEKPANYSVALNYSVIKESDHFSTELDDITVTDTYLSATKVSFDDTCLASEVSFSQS
Outline: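 Antagonist mode: after a 5 min room-temperature compound exposure, cells were stimulated with 1 nM (final) TRH. Dye-loaded TRHR-HEK293 cells were used, and calcium-dependent fluorescence was followed for 3 min, with 15-point titrations run in triplicate.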

[16] = molecular target: Thyrotropin-releasing hormone receptor (Homo sapiens) (UniProt P34981); assay: qHTS assay to identify small molecule agonists of the thyrotropin-releasing hormone receptor (TRHR) signaling pathway (AID 1346891; calls by dose curve; further: series mostly up to about 58 µM)
Outline: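 Readout was intracellular calcium fluorescence in TRHR-Hek293 cells. Cells were incubated 18 h, dye-loaded 2 h at 37 °C, and treated with compound in agonist mode.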

[17] = Human pregnane X receptor (PXR) small molecule agonists, qHTS cell viability counter screen (AID 1346977); further: nearly all actives have a fitted effect of over 50% in size
Outline: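 In each well, the PXR reporter HepG2 line was checked for viability: CellTiter-Fluor reagent added 23hr post-dosing, fluorescence read after 1hr incubation at 37C.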

[18] = qHTS assay to identify small molecule antagonists of the TGF-beta/Smad signaling pathway - cell viability counter screen (AID 1346824); further: nearly all actives have a fitted effect of over 50% in size
Outline: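 SBE-bla HEK 293T cells, incubated overnight, then compound plus 0.25 ng/mL TGF-beta1 (stock added) for 5 hr at 37 C. Viability was read in the same wells by CellTiter-Glo luminescence after 30 min at room temperature.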

[19] = qHTS assay to identify small molecule agonists of the estrogen receptor beta (ER-beta) signaling pathway - cell viability counter screen (AID 1259380); further: nearly all actives have a fitted effect of over 30% in size
Outline: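 Cell viability counter screen: CellTiter-Glo luminescence (30 min, room temperature) measured in the same wells as the beta-lactamase readout, after 16 hr compound exposure at 37C of ER-beta-bla HEK293T cells in 2% charcoal-stripped FBS medium.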

Structure (SMILES) | Potency [1] | outcome [2] | Potency [3] | Potency [4] | Potency [5] | outcome [6] | outcome [7] | Potency [8] | Potency [9] | Potency [10] | Potency [11] | Potency [12] | Potency [13] | outcome [14] | Potency [15] | outcome [16] | Potency [17] | outcome [18] | Potency [19]
CC(=O)CN(CC(C)=O)N=O | inactive | inactive | inactive | inactive | inactive | inactive | inactive | inactive | inactive | inactive | inactive | inactive | inactive | inactive | inactive | inactive | inactive | – | –
O=C(O)C(Cl)Br (centres undefined) | inactive | inactive | inactive | inactive | – | inactive | – | inactive | inactive | inactive | inactive | inactive | inactive | inactive | – | inactive | inactive | inactive | –
CCNc1nc(Cl)nc(NC(C)(C)C)n1 | 27.3 µM (active) | inactive | inactive | inactive | – | – | – | inactive | inactive | – | inactive | inactive | inactive | inactive | – | inactive | inactive | inactive | –
NC(=O)CS(=O)C(c1ccccc1)c1ccccc1 (centres undefined) | inactive | inactive | inactive | inactive | inactive | inactive | inactive | inactive | – | inactive | inactive | inactive | inactive | inactive | inactive | inactive | inactive | – | –
Cc1cc(OC(=O)N(C)C)nn1C(=O)N(C)C | inactive | inactive | inactive | inactive | inactive | inactive | inactive | inactive | inactive | inactive | inactive | inactive | inactive | inactive | inactive | inactive | inactive | inactive | –
C=C1CC[C@@]2(O)[C@H]3Cc4ccc(O)c5c4[C@@]2(CCN3CC2CC2)[C@H]1O5 | inactive | inactive | inactive | inactive | – | inactive | inactive | inactive | inactive | inactive | 2.98 µM (active) | inactive | inactive | – | – | – | inactive | inactive | –
CCOC(=O)CCl | inactive | inactive | inactive | inactive | inactive | inactive | inactive | inactive | inactive | inactive | inactive | inactive | – | inactive | – | – | inactive | inactive | –
CCSC(=O)Cl | inactive | inactive | inactive | inactive | inactive | inactive | inactive | inactive | inactive | inactive | inactive | inactive | inactive | inactive | – | – | inactive | inactive | –
CC(C)[C@]12CC(=O)[C@H](C)[C@H]1C2 | inactive | inactive | inactive | inactive | – | – | – | inactive | – | – | – | inactive | inactive | – | – | – | inactive | inactive | inactive
COc1ccccc1OC | inactive | inactive | inactive | inactive | inactive | inactive | inactive | inactive | inactive | inactive | inactive | inactive | – | inactive | inactive | inactive | inactive | inactive | –
CCc1ccc(C2CCNCC2)cc1 | inactive | inactive | – | inactive | inactive | inactive | inactive | inactive | – | inactive | – | – | inactive | inactive | inactive | inactive | inactive | inactive | inactive
CCN(CCO)CCO | inactive | inactive | inactive | inactive | inactive | inactive | inactive | inactive | inactive | inactive | inactive | inactive | inactive | inactive | inactive | – | – | – | –
CCCCCCC1CCOC1=O (centres undefined) | inactive | inactive | inactive | inactive | – | – | inactive | inactive | – | inactive | inactive | inactive | inactive | inactive | inactive | – | inactive | inactive | inactive
CS(=O)(=O)Cl | inactive | inactive | inactive | inactive | inactive | inactive | inactive | inactive | inactive | inactive | inactive | inactive | inactive | inactive | – | inactive | inactive | inactive | –
CC1NCCOC1c1ccccc1 (centres undefined) | inactive | inactive | inactive | inactive | inactive | inactive | inactive | inactive | inactive | inactive | inactive | inactive | inactive | inactive | inactive | inactive | inactive | inactive | –
O=C(O)c1c(Cl)ccc2cc(Cl)cnc12 | inactive | inactive | inactive | inactive | inactive | inactive | inactive | inactive | inactive | inactive | inactive | inactive | inactive | inactive | inactive | inactive | inactive | – | –
C=CC(=O)OCCN(C)C | inactive | inactive | inactive | inactive | – | – | – | inactive | – | inactive | inactive | inactive | inactive | – | – | – | inactive | – | inactive
